SMILES strings stand for the structures. Among all 340,000 compounds or so, about 2,100 (0.62%) were called active. Not all results are given here. Potency and affinity values are given separately. Unmarked numbers belong to inactive results.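 The calls were made as follows: active = first-screen hits whose inhibition reached a set limit at any dose in the follow-up dose series; inconclusive = inhibition above the set first-screen limit but never retested; inactive = the rest.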

In this assay the target is Rac GTPase-activating protein 1 (Homo sapiens) (UniProt Q9H0H5). Description: blockers of MgcRacGAP-driven Rac1 GTP hydrolysis – biochemical, ADP Hunter fluorescence, primary and confirmatory, confirmation (AID 624330).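 Also: fluorescence reports GDP produced by GAP-driven GTP hydrolysis.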 Particulars: MgcRacGAP-stimulated Rac1 GTP hydrolysis, at 30 µM, hits give high values, GST-tagged Rac1 F28L mutant substrate.
Chain of Rac GTPase-activating protein 1 (Homo sapiens) (Q9H0H5 whole entry, looked up): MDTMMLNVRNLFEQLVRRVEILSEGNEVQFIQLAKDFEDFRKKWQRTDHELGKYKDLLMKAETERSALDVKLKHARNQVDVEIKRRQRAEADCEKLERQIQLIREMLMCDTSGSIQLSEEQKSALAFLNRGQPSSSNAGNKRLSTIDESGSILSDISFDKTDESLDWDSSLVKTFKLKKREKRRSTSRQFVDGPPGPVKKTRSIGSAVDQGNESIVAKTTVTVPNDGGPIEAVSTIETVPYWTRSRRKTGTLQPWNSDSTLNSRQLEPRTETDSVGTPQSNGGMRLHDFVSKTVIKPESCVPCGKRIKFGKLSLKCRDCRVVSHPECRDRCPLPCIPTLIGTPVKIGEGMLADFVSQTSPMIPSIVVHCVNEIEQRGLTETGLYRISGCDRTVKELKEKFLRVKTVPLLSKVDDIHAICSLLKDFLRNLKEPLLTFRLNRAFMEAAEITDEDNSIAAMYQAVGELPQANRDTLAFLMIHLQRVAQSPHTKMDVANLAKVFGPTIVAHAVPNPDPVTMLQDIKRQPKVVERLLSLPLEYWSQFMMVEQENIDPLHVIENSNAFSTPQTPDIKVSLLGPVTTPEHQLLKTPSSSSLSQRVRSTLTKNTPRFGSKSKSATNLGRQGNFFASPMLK
`Cc1ccc(C(=O)N2CC=C(c3ccccc3)CC2)s1`: the inhibition is -2.79%. With `CCCCN(C(=O)Nc1ccc(Cl)cc1)C1CCN(C(C)=O)CC1`, the inhibition was 12.3%. In the case of `Cc1cc(NC(=O)c2ccc([N+](=O)[O-])cc2Cl)ccc1NC(=O)c1ccco1`, the inhibition is 5.16%.

With `C=CCc1cccc(C=Nc2ccc(Br)cc2)c1O`, the inhibition is 2.02%.

`C=CCc1cccc(/C=N/c2ncccc2O)c1O`: the inhibition is 15.7%. With `Oc1ccccc1C=Nc1cccc2ccccc12` the figure was 12.9%. With `Cc1cccc(N=Cc2ccccc2O)c1C` the figure was 6.78%. With `Cc1ccccc1N=Cc1cccc(O)c1O` the figure was 12.1%.

As for `Cc1ccc(N=Cc2cccc(O)c2O)c(C)c1`, the inhibition is 27.7%.

On to `COc1ccc(COCC(O)CN2CCC(CN3C(=O)c4cccc5cccc(c45)C3=O)CC2)cc1OC` (stereo not drawn), for which the inhibition is 5.74%. In the case of `O=C(c1cc(=O)c2ccccc2o1)N1CCCc2ccccc21`, the inhibition is 4.48%. On to `O=C(O)CCCC(=O)Nc1nc2n(n1)C(c1ccc(F)cc1)CC(c1ccc(Cl)cc1)N2` (stereo not drawn), for which the inhibition is -3.19%.

As to `Brc1ccc(CSc2nccn2-c2ccccc2)cc1`, the inhibition is -2.52%.

Turning to `CCOc1ccc(-c2nnc(-c3ccccc3)n2-c2ccccc2)cc1`, the inhibition is 1.23%. The result for `CCOc1ccc(S(=O)(=O)NCCC(=O)OCC(=O)N2CC(=O)Nc3ccccc32)cc1` reads 2.23%. With `CCN(CC)S(=O)(=O)c1ccc(Cl)c(NC(=O)COC(=O)c2cc(-c3ccccc3Cl)nc3ccccc23)c1` the figure was 5.1%; with `CC(C)N(Cc1nccn1C)C(=O)c1ccc2oc(CCCc3ccccc3)nc2c1`, -4.5%. As for `COc1ccc(NC(=S)c2ccc(N(C)C)cc2)cc1`, the inhibition is 6.87%. With `COc1cc(OC)c(C(=O)Nc2ccncc2)cc1OC` the figure was 6.31%. The result for `COc1cc(C(=O)Nc2ccc(N(C)C)cc2)c([N+](=O)[O-])cc1OC` reads 19.1%. The result for `Cc1oc(-c2ccccc2)cc1C(=O)Nc1ccccc1` reads 19.3%. Regarding `COc1ccc(NC(=O)Nc2ccc(OC)cc2)cc1`, the inhibition is 4.31%. The result for `COc1ccc(NC(=O)c2cc(-c3ccccc3)oc2C)cc1` reads 8.42%; that for `CCOc1ccccc1C(=O)NCC(=O)NCC(C)(C)N1CCOCC1`, 3.54%; that for `O=C(C1COc2ccccc2O1)N1CCN(c2nc3c(F)cc(F)cc3s2)CC1` (stereo not drawn), 1.62%. For `CCOC(=O)C1CCCN(S(=O)(=O)c2c(C)c(C)cc(C)c2C)C1` (stereo not drawn), the inhibition is 3.51%. The result for `COC(=O)C1=C(C(=O)c2ccccc2)C(c2cccs2)n2nnnc2N1` (stereo not drawn) reads 12.1%. The result for `CCN(c1ccccc1)S(=O)(=O)c1cccc(C(=O)Nc2cccc(C)n2)c1` reads 16.5%. On to `CCC1CCCCN1C(=O)CSc1nc(N)cc(=O)[nH]1` (stereo not drawn), for which the inhibition was 9.52%. With `COc1ccc(Cl)cc1NCCC(O)c1ccc(F)cc1` (stereo not drawn) the figure was 10.5%; with `COc1ccc(C(O)CNc2ccc(C)cc2)cc1` (stereo not drawn), 12.6%; with `Cc1cccc(NC(=O)c2ccc(COc3ccccc3)o2)n1`, -1.27%.

Consider `CC(C)(CC(=O)OCC(=O)Nc1ccccc1F)CC1=NS(=O)(=O)c2ccccc2N1`, for which the inhibition is 8.87%. In the case of `CCOC(=O)C1(CC2CCCCO2)CCN(C(=O)Nc2ccc(C)c(C)c2)CC1` (stereo not drawn), the inhibition is 8.55%. For the molecule `O=C(NCc1ccccc1)C1=C[C@H](c2csc3ccccc23)C[C@H](OCCCCO)O1`, the inhibition was 5.83%.

`Cc1nnn(-c2nonc2N)c1C(=O)N/N=C/c1ccccc1O`: the inhibition was 5.56%. The result for `Cc1nonc1C(=O)N/N=C/c1ccc([N+](=O)[O-])o1` reads 6.74%; that for `Cc1nonc1C(=O)N/N=C/c1ccccc1`, 7.47%; that for `COc1cccc(/C=N/NC(=O)c2nnn(-c3nonc3N)c2C(C)C)c1`, 2.84%. The result for `Cc1nonc1C(=O)N/N=C/c1ccncc1` reads 4.44%. As to `COc1cc(/C=N/NC(=O)c2c(C)nnn2-c2nonc2N)ccc1O`, the inhibition was 21.5%. With `COc1cc(/C=N/NC(=O)c2nnn(-c3nonc3N)c2C(C)C)ccc1OCc1ccccc1`, the inhibition was 12.2%.

For the molecule `Cc1nonc1C(=O)N/N=C/c1cccc(O)c1`, the inhibition was 5.55%. The result for `Cc1cc(NC(=O)COC(=O)c2cc([N+](=O)[O-])ccc2N2CCOCC2)ccc1Br` reads -0.1%. The result for `O=C(COc1ccccc1F)NC12CC3CC(CC(C3)C1)C2` reads 9.07%; that for `CCN(CC(=O)Nc1c(F)cccc1F)C(=O)c1ccc(=O)n(C)n1`, 7.24%; that for `CN(C)CCNC(=O)C(=O)NCC1OCCCN1S(=O)(=O)c1cccs1` (stereo not drawn), 5.17%. The result for `CCN(CC)CCN(CC(=O)Nc1c(C)cc(C)cc1C)C(=O)c1ccccc1` reads 14.8%; that for `CCN(CC)C(=O)CSc1nc2ncc(Br)cc2[nH]1`, 1.23%; that for `CCCCN(C)C(=O)c1ccc2c(c1)N(CC)C(=O)c1ccccc1S2=O` (stereo not drawn), 7.28%. On to `O=C(N/N=C/c1ccc(O)cc1O)C(=O)N/N=C/c1ccc(O)cc1O`, for which the inhibition was 16.7%. Take `COc1ccc(/C=N/NC(=O)c2nonc2N)cc1OC`: the inhibition was 11.7%. The result for `Cc1nonc1C(=O)N/N=C/c1cc2c(cc1Br)OCO2` reads -12.5%; that for `COc1ccc(/C=N/NC(=O)c2nonc2C)cc1`, 17.8%; that for `COc1ccnc(N=CNOCc2ccc(Cl)cc2)c1C#N`, 13.5%. Turning to `COc1ccc(NS(=O)(=O)c2c(C)[nH]c(=O)[nH]c2=O)cc1OC`, the inhibition is 8.91%. The result for `Cc1cccc(N(C)S(=O)(=O)c2ccc3[nH]cc(C(=O)N4CCOCC4)c(=O)c3c2)c1` reads -3.07%. Regarding `CCOC(=O)Cc1nnc(NCc2ccccc2)c2ccccc12`, the inhibition was 6.91%. With `Cc1cccc(N(CC(=O)NCC2CCCO2)C(=O)CCC(=O)Nc2cc(C)on2)c1` (stereo not drawn) the figure was 4.72%; with `CC(C)(C)n1cnc2cc(NCc3ccccc3O)ccc21`, 13.7%. With `COc1cccc(CNc2ccc3c(c2)nc(C)n3C)c1OC` the figure was 30.5%; with `Cn1cnc2cc(NCc3ccccc3Cl)ccc21`, 26.5%; with `COc1cccc(CNc2ccc3c(c2)ncn3C(C)C)c1OC`, 24.5%.

Usually inhibition stands for the change of the read-out against control, counted positive when it falls.
